Among the data in PubChem BioAssay (NCI) are growth inhibition values, retold here.

Structures are written as SMILES. The panel holds about 79,000 compounds, 15% with a hit somewhere; the sample as a whole holds those more often. A number with no mark means an inactive call. The source made the active and inactive calls. No stated cut-off is given here; in the data, active means growth inhibition above about 70%; inactive means the rest.

Experiment [1] can be described thus: NCI Yeast Anticancer Drug Screen. Data for the rad50 strain (AID 155).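 Further: 0% = growth of vehicle-only cultures of the same strain.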 The conditions noted are these: S. cerevisiae rad50 strain growth inhibition, hits give high values. Put shortly: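 Readout: growth inhibition relative to vehicle-treated cultures. Compound exposure was carried out in a genetically defined yeast strain deficient in DNA damage repair.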
Experiment [2] is described as follows: NCI Yeast Anticancer Drug Screen. Data for the mec2-1 strain (AID 157). Conditions: S. cerevisiae mec2-1 strain, hits give high values. Put shortly:
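Test agents were screened against the mec2-1 yeast strain, with defined DNA repair or cell cycle alteration. Growth was scored as inhibition against vehicle-only controls.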

Experiment [3] can be described thus: NCI Yeast Anticancer Drug Screen. Data for the sgs1 mgt1 strain (AID 161).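 Further: 0% = growth of cultures given vehicle only.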 Conditions: S. cerevisiae sgs1 mgt1 strain, hits give high values. Put shortly:
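Inhibition of yeast growth, normalised to vehicle-treated controls, is reported for a strain bearing genetic alterations in DNA damage repair.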

The nature of experiment [4]: NCI Yeast Anticancer Drug Screen. Data for the cln2 rad14 strain (AID 165).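 Further: 0% = growth equal to vehicle treated cultures.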 Conditions: S. cerevisiae cln2 rad14 strain, hits give high values. The gist of the method:
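Growth of compound-exposed yeast (cln2 rad14 genotype) measured and expressed as inhibition relative to vehicle.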

Experiment [5] is described as follows: NCI Yeast Anticancer Drug Screen. Data for the bub3 strain (AID 167). Conditions: S. cerevisiae bub3 mutant strain, hits give high values. The gist of the method:
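Readout: yeast growth inhibition, expressed relative to vehicle-only wells. The test organism is a mutant strain from a panel with lesions in DNA repair or checkpoint genes.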

Experiment [6] can be described thus: NCI Yeast Anticancer Drug Screen. Data for the mlh1 rad18 strain (AID 175). The conditions noted are these: S. cerevisiae mlh1 rad18 strain growth inhibition, hits give high values. Put shortly: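 In this whole-cell yeast screen, a strain with altered DNA damage repair is challenged with compound, and its growth is measured against matched vehicle-treated controls.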

Setting [7] is: at 5.0 µM (retest, dose inferred, filed as 0.5).
The mark [8] stands for this setting: at 50.0 µM (retest, dose inferred, filed as 5.0).

Regarding `O=C(Cl)C(c1ccccc1)(c1ccccc1)c1ccccc1`, the growth inhibition in experiment [1] (setting [7]) was -3%; in experiment [1] (setting [8]), 98% (active); in experiment [1] (at 50.0 µM) it was 98.2% (active); in experiment [2] (setting [7]) it was 14%; in experiment [2] (setting [8]), 97% (active); in experiment [2] (at 50.0 µM), 95.1% (active). The growth inhibition in experiment [3] (setting [7]) is -10%; in experiment [3] (setting [8]), 98% (active); in experiment [3] (at 50.0 µM), 97.8% (active); in experiment [4] (setting [7]), 18%; in experiment [4] (setting [8]) it was 98% (active); in experiment [4] (at 50.0 µM), 92% (active). Moreover, the growth inhibition in experiment [5] (setting [7]) is 10%; in experiment [5] (setting [8]), 98% (active); in experiment [5] (at 50.0 µM) it was 94.7% (active); in experiment [6] (setting [7]), -8%; in experiment [6] (setting [8]), 99% (active); in experiment [6] (at 50.0 µM), 96.3% (active).
Consider `CCOC(=O)C1(C#N)C(c2ccccc2)CC(O)(c2ccc([N+](=O)[O-])cc2)C(C(=O)c2ccc([N+](=O)[O-])cc2)C1c1ccccc1` (stereo not given), for which the growth inhibition in experiment [1] (setting [7]) was -10%; in experiment [1] (setting [8]), -25%; in experiment [1] (at 50.0 µM), 15.6%; in experiment [2] (setting [7]), 5%; in experiment [2] (setting [8]), -12%; in experiment [2] (at 50.0 µM), 14.3%. For the same molecule, the growth inhibition is -8% in experiment [3] (setting [7]); 0% in experiment [3] (setting [8]); -6.4% in experiment [3] (at 50.0 µM); -18% in experiment [4] (setting [7]); -17% in experiment [4] (setting [8]); 31.4% in experiment [4] (at 50.0 µM). Moreover, the growth inhibition in experiment [5] (setting [7]) was -13%; in experiment [5] (setting [8]), 2%; in experiment [5] (at 50.0 µM), 6%; in experiment [6] (setting [7]) it was 1%; in experiment [6] (setting [8]), -3%; in experiment [6] (at 50.0 µM), 21.2%.
As for `CC1(C)C2CCC1(CS(=O)O)C(=O)C2.[Ag]` (stereo not given), the growth inhibition was 99% (active) in experiment [1] (setting [7]); 99% (active) in experiment [1] (setting [8]); 99.2% (active) in experiment [1] (at 50.0 µM); 100% (active) in experiment [2] (setting [7]); 99% (active) in experiment [2] (setting [8]); 99.5% (active) in experiment [2] (at 50.0 µM). For the same molecule, the growth inhibition in experiment [3] (setting [7]) was 100% (active); in experiment [3] (setting [8]), 99% (active); in experiment [3] (at 50.0 µM) it was 99.5% (active); in experiment [4] (setting [7]), 99% (active); in experiment [4] (setting [8]) it was 99% (active); in experiment [4] (at 50.0 µM), 98.7% (active). Also, the growth inhibition in experiment [5] (setting [7]) was 99% (active); in experiment [5] (setting [8]) it was 99% (active); in experiment [5] (at 50.0 µM), 99.5% (active); in experiment [6] (setting [7]), 100% (active); in experiment [6] (setting [8]), 99% (active); in experiment [6] (at 50.0 µM) it was 99.6% (active).
For the molecule `CC1C[N+](C)(C)C(C)C(=O)C1(c1ccccc1)c1ccccc1` (stereo not given), the growth inhibition in experiment [1] (setting [7]) is -9%; in experiment [1] (setting [8]), 2%; in experiment [1] (at 50.0 µM) it was 6.6%; in experiment [2] (setting [7]) it was -2%; in experiment [2] (setting [8]), 2%; in experiment [2] (at 50.0 µM), 10.9%. For the same molecule, the growth inhibition in experiment [3] (setting [7]) is -23%; in experiment [3] (setting [8]), 3%; in experiment [3] (at 50.0 µM), -10.3%; in experiment [4] (setting [7]), -1%; in experiment [4] (setting [8]) it was -2%; in experiment [4] (at 50.0 µM), -13.4%. Moreover, the growth inhibition was -4% in experiment [5] (setting [7]); -2% in experiment [5] (setting [8]); 28.2% in experiment [5] (at 50.0 µM); -6% in experiment [6] (setting [7]); -4% in experiment [6] (setting [8]); 19.1% in experiment [6] (at 50.0 µM).
As for `O=P(Nc1ccccc1)(OCc1ccccc1)OCc1ccccc1`, the growth inhibition is -4% in experiment [1] (setting [7]); 98% (active) in experiment [1] (setting [8]); 98.5% (active) in experiment [1] (at 50.0 µM); 12% in experiment [2] (setting [7]); 99% (active) in experiment [2] (setting [8]); 94.7% (active) in experiment [2] (at 50.0 µM). The growth inhibition in experiment [3] (setting [7]) was -4%; in experiment [3] (setting [8]), 99% (active); in experiment [3] (at 50.0 µM), 98.8% (active); in experiment [4] (setting [7]), 13%; in experiment [4] (setting [8]) it was 99% (active); in experiment [4] (at 50.0 µM), 67%. The growth inhibition was 0% in experiment [5] (setting [7]); 99% (active) in experiment [5] (setting [8]); 40.8% in experiment [5] (at 50.0 µM); 5% in experiment [6] (setting [7]); 99% (active) in experiment [6] (setting [8]); 99.1% (active) in experiment [6] (at 50.0 µM).
With `CCSC1(SCC)C(=O)OC2=C(CCCC2)C1N1CCOCC1` (stereo not given), the growth inhibition was 1% in experiment [1] (setting [7]); 21% in experiment [1] (setting [8]); 34.1% in experiment [1] (at 50.0 µM); 2% in experiment [2] (setting [7]); 12% in experiment [2] (setting [8]); 14.2% in experiment [2] (at 50.0 µM). Besides, the growth inhibition in experiment [3] (setting [7]) is 0%; in experiment [3] (setting [8]) it was 18%; in experiment [3] (at 50.0 µM) it was 0.35%; in experiment [4] (setting [7]) it was -2%; in experiment [4] (setting [8]), 31%; in experiment [4] (at 50.0 µM), 34.9%. Also, the growth inhibition in experiment [5] (setting [7]) was -4%; in experiment [5] (setting [8]) it was 11%; in experiment [5] (at 50.0 µM), 13.3%; in experiment [6] (setting [7]) it was -1%; in experiment [6] (setting [8]), 24%; in experiment [6] (at 50.0 µM), 15.6%.
For the molecule `Nc1ccc2c(c1)NCCN2`, the growth inhibition in experiment [1] (setting [7]) was 42%; in experiment [1] (setting [8]), 76% (active); in experiment [1] (at 50.0 µM), 84% (active); in experiment [2] (setting [7]), 5%; in experiment [2] (setting [8]), 17%; in experiment [2] (at 50.0 µM), 32.1%. In addition, the growth inhibition in experiment [3] (setting [7]) was 4%; in experiment [3] (setting [8]), 20%; in experiment [3] (at 50.0 µM), 23.5%; in experiment [4] (setting [7]), 3%; in experiment [4] (setting [8]), 6%; in experiment [4] (at 50.0 µM) it was 21.4%. The growth inhibition is 1% in experiment [5] (setting [7]); 18% in experiment [5] (setting [8]); 18.2% in experiment [5] (at 50.0 µM); 7% in experiment [6] (setting [7]); 31% in experiment [6] (setting [8]); 53.4% in experiment [6] (at 50.0 µM).
Regarding `Cc1c2[nH]c3ccc(Br)cc3c2c(C)c2[nH]ccc(=O)c12`, the growth inhibition is -5% in experiment [1] (setting [7]); 72% (active) in experiment [1] (setting [8]); 98.9% (active) in experiment [1] (at 50.0 µM); -8% in experiment [2] (setting [7]); 59% in experiment [2] (setting [8]); 98.7% (active) in experiment [2] (at 50.0 µM). Further, the growth inhibition is -17% in experiment [3] (setting [7]); 28% in experiment [3] (setting [8]); 99% (active) in experiment [3] (at 50.0 µM); -26% in experiment [4] (setting [7]); 57% in experiment [4] (setting [8]); 97% (active) in experiment [4] (at 50.0 µM). Further, the growth inhibition is 2% in experiment [5] (setting [7]); 81% (active) in experiment [5] (setting [8]); 98.3% (active) in experiment [5] (at 50.0 µM); -11% in experiment [6] (setting [7]); 96% (active) in experiment [6] (setting [8]); 96.8% (active) in experiment [6] (at 50.0 µM).
With `COC1/C=C/OC2(C)Oc3c(C)c(O)c4c5c(cc(O)c4c3C2=O)N=C(O5)/C(C)=C\C=C\C(C)C(O)C(C)C(O)C(C)C(OC(C)=O)C1C` (stereo not given), the growth inhibition in experiment [1] (setting [7]) is 5%; in experiment [1] (setting [8]) it was 99% (active); in experiment [1] (at 50.0 µM), 55.2%; in experiment [2] (setting [7]), -71%; in experiment [2] (setting [8]), 99% (active); in experiment [2] (at 50.0 µM), 60%. The growth inhibition in experiment [3] (setting [7]) was -60%; in experiment [3] (setting [8]) it was 96% (active); in experiment [3] (at 50.0 µM), 53.6%; in experiment [4] (setting [7]), 28%; in experiment [4] (setting [8]), 99% (active); in experiment [4] (at 50.0 µM), 53.5%. The growth inhibition in experiment [5] (setting [7]) was 3%; in experiment [5] (setting [8]), 99% (active); in experiment [5] (at 50.0 µM) it was 48.5%; in experiment [6] (setting [7]), 4%; in experiment [6] (setting [8]) it was 98% (active); in experiment [6] (at 50.0 µM), 60.6%.
For the molecule `O=C(c1ccccc1)c1ccc(Br)cc1O`, the growth inhibition in experiment [1] (setting [7]) is -3%; in experiment [1] (setting [8]), 21%; in experiment [1] (at 50.0 µM), 57%; in experiment [2] (setting [7]), -9%; in experiment [2] (setting [8]), 12%; in experiment [2] (at 50.0 µM), 21.9%. In addition, the growth inhibition in experiment [3] (setting [7]) is -4%; in experiment [3] (setting [8]) it was 33%; in experiment [3] (at 50.0 µM) it was 31.8%; in experiment [4] (setting [7]), -5%; in experiment [4] (setting [8]), 9%; in experiment [4] (at 50.0 µM), 28.1%. Moreover, the growth inhibition was -12% in experiment [5] (setting [7]); -11% in experiment [5] (setting [8]); 38.1% in experiment [5] (at 50.0 µM); 1% in experiment [6] (setting [7]); 8% in experiment [6] (setting [8]); 68.8% in experiment [6] (at 50.0 µM).
